{
  "source": "ChEMBL document CHEMBL1157539",
  "about": "“Thousands of chemical starting points for antimalarial lead identification” (Nature, 2010)",
  "data": [
    {"tested_on": "Plasmodium falciparum", "test": "GSK_TCMDC: Inhibition of Plasmodium falciparum Dd2 in whole red blood cells, using parasite LDH activity as an index of growth. Test compounds present at 2uM", "assay_type": "functional", "units": {"Inhibition": "%"}, "values": [
      {"smiles": "CC(C)c1ccc(NC(=O)c2cccc(CN3CCCN(CC4CCCCC4)CC3)c2)cc1.O=C(O)C(F)(F)F", "Inhibition": 59},
      {"smiles": "O=C(NCCN1CCC(c2ncc(-c3ccccc3)o2)CC1)c1ccc(NC(=O)c2ccc(Cl)cc2)cc1", "Inhibition": 80},
      {"smiles": "O=C(O)C(F)(F)F.O=C1CCCN1CCCNCc1ccc(-c2ccc(-c3nc4cc(F)ccc4[nH]3)cc2)cc1", "Inhibition": 99},
      {"smiles": "O=c1c(Br)c(C(F)(F)F)[nH]c2ccc(Oc3ccccc3)cc12", "Inhibition": 17}
    ]},
    {"tested_on": "HepG2", "test": "GSK_TCMDC: Percent inhibition of human HepG2 cell line. Test compounds present at 10uM.", "assay_type": "functional", "units": {"Inhibition": "%"}, "values": [
      {"smiles": "FC(F)(F)c1ccc(/C=C/c2cncnc2Nc2ccc3[nH]c(Cc4ccccc4)nc3c2)cc1", "Inhibition": 21},
      {"smiles": "COc1cc(CN=C(S)NN=C(C)c2ccccn2)cc(OC)c1OC", "Inhibition": 45},
      {"smiles": "Cc1noc(C)c1-c1ccc2c(Nc3nccc4ccccc34)c(C(N)=O)cnc2c1", "Inhibition": 100},
      {"smiles": "Cc1noc(C)c1-c1cccc(CNCc2cccc(-c3ccc(-c4nc5cccc(C)c5[nH]4)s3)c2)c1.O=C(O)C(F)(F)F", "Inhibition": 22},
      {"smiles": "Cl.N#Cc1ccc(NC(=O)Nc2ccc3c(c2)CCN(C2CCC2)CC3)cc1", "Inhibition": 6},
      {"smiles": "Br.CC(CCON1C(N)=NC(N)=NC1(C)C)c1ccc(Cl)c(Cl)c1", "note": "(centres undefined)", "Inhibition": 60},
      {"smiles": "CCCCCNc1nc2nc(N)nc(N)c2nc1-c1ccccc1.Cl", "Inhibition": 9},
      {"smiles": "COc1cccc(C(O)CNc2ccnc(Nc3ccc(Cl)cc3)n2)c1", "note": "(centres undefined)", "Inhibition": 31},
      {"smiles": "CC(C)CNCc1cccc(-c2ccc(CN(C(=O)NCCc3ccccc3)C3CCN(Cc4ccccc4)CC3)cc2)c1.O=C(O)C(F)(F)F", "Inhibition": 99},
      {"smiles": "COc1ccc(-n2ccnc2SCC(=O)Nc2cc(Cl)ccc2OC)c(OC)c1", "Inhibition": 0},
      {"smiles": "COC(=O)c1cc2cccc(NC[C@@H](C)NC[C@H](O)c3cccc(Cl)c3)c2[nH]1", "Inhibition": 0},
      {"smiles": "O=C(O)C(F)(F)F.O=[N+]([O-])c1cccc(CNCC2CCN(Cc3ccc(Cl)c(Cl)c3)CC2)c1", "Inhibition": 9},
      {"smiles": "Cc1ncc(CN2CCC(C(=O)Nc3ccc(-c4nc5ccccc5o4)cc3)CC2)s1", "Inhibition": 0},
      {"smiles": "COc1ccccc1CCNC(=O)c1cnc(N2CCN(c3ccncc3)CC2)c(Cl)c1.O=C(O)C(F)(F)F", "Inhibition": 30},
      {"smiles": "O=C(NCCN1CCCC1)N1CCCN(c2ncnc3cc(-c4ccc(F)cc4)sc23)CC1.O=C(O)C(F)(F)F", "Inhibition": 5},
      {"smiles": "Cc1nc(-c2cccc3c(NC(=O)N4CCc5cc6nccc(N7CCN(C)CC7)c6cc54)cccc23)no1.Cl", "Inhibition": 45},
      {"smiles": "COC(=O)[C@@H](NC(=O)[C@H](Cc1ccc(OC)c(OC)c1)Nc1ccc(C#N)c2ccccc12)c1ccc(O)cc1.O=C(O)C(F)(F)F", "Inhibition": 6},
      {"smiles": "CCOC(=O)c1ccc(NC(=O)Nc2ccc(-c3ccc(-c4nc5cccc(C)c5[nH]4)s3)cc2)cc1", "Inhibition": 60},
      {"smiles": "FC(F)c1nc2ccccc2n1-c1nc(N2CCOCC2)nc(N2CCOCC2)n1", "note": "[ZSTK-474]", "Inhibition": 47},
      {"smiles": "O=C(NCc1ccccc1)c1nn(CCCN2CCC(N3CCCC3)CC2)cc1-c1ccc(Cl)c(Cl)c1", "Inhibition": 29},
      {"smiles": "CCOC(=O)c1c[nH]c2c(sc3cc(OC)ccc32)c1=O", "Inhibition": 0},
      {"smiles": "O=C(Nc1cccc(CN2CCCN(Cc3ccc(O)cc3)CC2)c1)c1cc(F)cc(F)c1.O=C(O)C(F)(F)F", "Inhibition": 15},
      {"smiles": "Cc1noc(C)c1-c1cccc(C(=O)NC2CCN(CCNC(=O)C(c3ccccc3)c3ccccc3)CC2)c1.O=C(O)C(F)(F)F", "Inhibition": 27},
      {"smiles": "CC(C(=O)NC1CCN(c2ccnc(Nc3ccc(F)cc3)n2)C1)c1ccc(Cl)cc1", "note": "(centres undefined)", "Inhibition": 17},
      {"smiles": "O=C(O)C(F)(F)F.OCC1CCN(Cc2cccc(-c3ccc(-c4nc5cc(F)ccc5[nH]4)cc3)c2)CC1", "Inhibition": 11},
      {"smiles": "COc1ccccc1-c1ccc(C(=O)NCC2CCCN(Cc3cccc(C(F)(F)F)c3)C2)s1.O=C(O)C(F)(F)F", "note": "(centres undefined)", "Inhibition": 18},
      {"smiles": "O=C(Nc1cccc(-c2cccc(-c3nc4cc(C(F)(F)F)ccc4[nH]3)c2)c1)c1cccnc1Cl", "Inhibition": 56},
      {"smiles": "Cc1c2c(nn1-c1ccccc1)C(c1ccccc1)N(c1ccccc1)C2=O", "note": "(centres undefined)", "Inhibition": 42},
      {"smiles": "CCN(CC)/C(=N/C(=N)Nc1ccc(Br)cc1)NCCCCCCN/C(=N\\C(=N)Nc1ccc(Br)cc1)N(CC)CC", "Inhibition": 0},
      {"smiles": "Cl.O=C(NCCCCN1CCC(c2ccc3c(c2OCCO)CCCC3)CC1)c1ccc(-c2ccc(C(F)(F)F)cc2)cc1", "Inhibition": 100},
      {"smiles": "CCN(CC)CCNC(=O)c1ccc(NC(=O)c2oc3c(Cl)cccc3c2C)cc1", "Inhibition": 24},
      {"smiles": "COCCCNc1sc(S(=O)(=O)c2ccccc2)nc1S(=O)(=O)c1ccc(C)cc1", "Inhibition": 7},
      {"smiles": "O=C(Nc1cccc(-c2cc3ccccc3[nH]2)c1)C1CCN(Cc2ccccc2O)CC1", "Inhibition": 34},
      {"smiles": "C=CCC(C)n1ncc2c3c(N)nc(N)nc3ccc21", "note": "(centres undefined)", "Inhibition": 66},
      {"smiles": "COc1ccc(CNC2Cc3ccccc3C2)cc1-c1ccc(OC)c(S(=O)(=O)NCCN2CCCC2)c1.O=C(O)C(F)(F)F", "Inhibition": 31},
      {"smiles": "COC(=O)Nc1cc(C(F)(F)F)ccc1N1CCCC(NS(=O)(=O)c2ccc(C(C)(C)C)cc2)C1", "note": "(centres undefined)", "Inhibition": 0},
      {"smiles": "CC(C)c1ccc(NC(=O)c2cccc(CN3CCCN(CC4CCCCC4)CC3)c2)cc1.O=C(O)C(F)(F)F", "Inhibition": 62},
      {"smiles": "O=C(NCCN1CCC(c2ncc(-c3ccccc3)o2)CC1)c1ccc(NC(=O)c2ccc(Cl)cc2)cc1", "Inhibition": 32},
      {"smiles": "O=C(O)C(F)(F)F.O=C1CCCN1CCCNCc1ccc(-c2ccc(-c3nc4cc(F)ccc4[nH]3)cc2)cc1", "Inhibition": 16},
      {"smiles": "O=c1c(Br)c(C(F)(F)F)[nH]c2ccc(Oc3ccccc3)cc12", "Inhibition": 6}
    ]}
  ]
}
